Laboratory results from PubChem BioAssay AID1259418 (Broad Institute, 2018).
Hit rate of the full screen: of about 3,400 compounds, about 840 (25%) were called active. Another 11% or so got no clear call; they are omitted.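 The calls were made as follows: active = fitted half-maximal concentration of signal decrease at or below twice the sample's top tested concentration; inconclusive = flat curve between -70 and -30 percent, or poor fit; inactive = flat within 30 percent, signal rise, or potency above limit.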 Only a sample is shown. Results with a measured potency or affinity are listed apart.

Assay: inhibitors of Toxoplasma growth in IFN-γ-primed HeLa – cell-based, ME49Luc, luciferase, 72 h, dose response (AID 1259418)
Conditions: T. gondii ME49Luc in IFN-y HeLa, stronger effect = lower value, -100% = high-dose IFN-γ control wells; at 19.5 µM unless noted

SMILES | max activity
Cc1nc(OCC(=O)Nc2ccccc2Br)c2ccccc2n1 | 28.1% [at 0.16 µM] (inactive)
Cc1ccc(C)c(-c2nc(CN3CCc4c(sc5c4CCCC5)C3c3ccccc3)c(C)o2)c1 (configuration not stated) | 15.8% (inactive)
COc1ccccc1-c1nc(Cn2nnc(-c3nc(-c4ccc5c(c4)OCO5)no3)c2C)c(C)o1 | 8.21% [at 0.35 µM] (inactive)
O=C(Nc1ccc(-c2nc(-c3ccccc3)co2)cc1)Nc1cccc(Cl)c1 | 19.9% [at 0.16 µM] (inactive)
O=C(c1cccnc1)N1CCC2(CC1)Nc1ccc(Cl)cc1-n1cccc12 | -27.3% [at 0.16 µM] (inactive)
O=C(NC1CC(=O)N(c2ccc(Cl)cc2)C1)C(=O)c1c[nH]c2ccccc12 (configuration not stated) | 22.9% [at 2.6 µM] (inactive)
CCOc1ccc(N2CC(NC(=O)C(=O)c3c[nH]c4ccccc34)CC2=O)cc1 (configuration not stated) | 10.2% [at 10 µM] (inactive)
O=C(Nc1ccc(-c2nc(-c3ccccc3)co2)cc1)Nc1ccc(Br)cc1F | 58.9% [at 10 µM] (inactive)
Cc1oc(-c2ccccc2)nc1Cn1nc2n(Cc3ccc(F)cc3)c(=O)c3nn(C)cc3n2c1=O | 15.8% (inactive)
Cc1ccc(Cn2c(=O)c3nn(C)cc3n3c(=O)n(Cc4nc(-c5ccc(C)cc5)oc4C)nc23)cc1 | 11.5% [at 2.6 µM] (inactive)
Cc1cccc(NC(=O)Nc2ccc(-c3nc(-c4ccccc4)co3)cc2)c1 | 16.2% [at 0.16 µM] (inactive)
CN1C(=O)CCc2cc(NC(=O)CC3CCCCC3)ccc21 | 8.53% (inactive)
CN1C(=O)c2cc(NC(=O)c3cccc(F)c3)ccc2OC[C@@H]2O[C@@H](CC(=O)NCC3CCCCC3)CC[C@@H]21 | -24.1% (inactive)
COc1ccc(-c2nc(Nc3cccc(Cl)c3)c3ccccc3n2)cc1 | 22.1% [at 0.35 µM] (inactive)
CCN(CC)C(=O)C1Cn2ccnc2C2(CCN(CC(C)C)CC2)O1 (configuration not stated) | 37.9% (inactive)
O=C(NCCc1csc(-c2ccccc2)n1)C1CCN(C(=O)Cc2cccs2)CC1 | 5.42% [at 0.35 µM] (inactive)
Cn1nnc2c(NCCSc3c[nH]c4ccccc34)ncnc21 | 5.75% [at 0.16 µM] (inactive)
CN1C(=O)CCc2cc(NC(=O)C3CCCC3)ccc21 | 11.7% (inactive)
O=C1CCc2cc(NC(=O)C3CC3)ccc2N1 | -5.5% [at 5 µM] (inactive)
CC(C)N1CCC(c2ccnc3c(C(=O)N4CCCN(C)CC4)ncn23)CC1 | 39% (inactive)
Cc1ccc(S(=O)(=O)N2CCC3(CC2)NCCN=C3NCc2ccc(F)c(Cl)c2)c(C)c1 | 14% [at 5 µM] (inactive)
Cc1ccc(S(=O)(=O)N2CCC3(CC2)NCCN=C3NCc2cccc(F)c2)cc1C | 6.41% [at 5 µM] (inactive)
COc1ccccc1CCC(=O)N1CCC[C@@H]1C(=O)NCCc1csc(-c2ccccc2)n1 | -10.5% (inactive)
Cc1nc(N2CCCC2)nc2c1CCN(S(=O)(=O)c1ccccc1)CC2 | 10.7% [at 10 µM] (inactive)

SMILES | max activity
Cc1ccc(S(=O)(=O)N2CCC3(CC2)NCCN=C3NCc2ccc(F)cc2)cc1C | 30.3% [at 5 µM] (inactive)
CCC1CCCCN1S(=O)(=O)c1cc(-c2nc(C)c(C)s2)sc1C (configuration not stated) | 7.15% [at 0.68 µM] (inactive)
Cc1nc(CCNC(=O)[C@H]2CCCN2S(=O)(=O)c2cnn(C(F)F)c2C)cs1 | 13.7% [at 10 µM] (inactive)
Cc1ccc2c(c1C)-n1cccc1C1(CCN(C(=O)c3cccnc3)CC1)N2 | 5.96% [at 0.68 µM] (inactive)
COc1ccccc1C#Cc1ccc([C@@H]2[C@H](CO)N3CCCCN(C(=O)C4CCC4)C[C@@H]23)cc1 | 14.6% [at 5 µM] (inactive)
COc1ccccc1C#Cc1ccc([C@H]2[C@@H](CO)N3CCCCN(C(=O)C4CCC4)C[C@H]23)cc1 | -7.46% [at 0.08 µM] (inactive)
Cc1cccc(-c2nc(Cn3nnc(-c4nc(-c5ccc6c(c5)OCO6)no4)c3C)c(C)o2)c1 | -10.5% [at 0.16 µM] (inactive)
Cc1ccc(CNc2nc(-c3ccc(Cl)cc3)nc3ccccc23)o1 | 42.3% (inactive)
Cc1ccc(NC(=O)Nc2ccc(-c3nc(-c4cc(C)ccc4C)co3)cc2)cc1 | 5.44% [at 2.6 µM] (inactive)
COc1cccc(CNC(=O)Nc2ccc(-c3nc(-c4ccc(C)cc4C)co3)cc2)c1 | 20.1% (inactive)
COc1ccccc1CN1CCc2nc(SCc3nc(-c4ccc(C)cc4)oc3C)[nH]c(=O)c2C1 | 34.1% (inactive)
CC1CCN(c2nc(-c3ccc(Cl)cc3)nc3ccccc23)CC1 | 5% [at 10 µM] (inactive)
COc1ccc(-c2nc(N3CCC(c4ccccc4)C3)c3ccccc3n2)cc1 (configuration not stated) | -14.1% [at 2.6 µM] (inactive)
Clc1ccc(-c2nc(N3CCN(C4CCCCC4)CC3)c3ccccc3n2)cc1 | 19% [at 0.16 µM] (inactive)
Clc1ccc(-c2nc(N3CCC(Cc4ccccc4)CC3)c3ccccc3n2)cc1 | 11.8% (inactive)
O=C(c1ccc(F)cc1)N1c2ccccc2Sc2ccc(C(F)(F)F)cc21 | -23.5% [at 0.08 µM] (inactive)
Cc1ccc(-c2cc(C(=O)Nc3ccc4c(c3)CCC(=O)N4)c3ccccc3n2)cc1C | 6.1% [at 1.35 µM] (inactive)
CCc1onc(C)c1C1CCCN1Cc1cn(CC(=O)OC)c2ccc(OC)cc12 (configuration not stated) | 13.3% [at 5 µM] (inactive)
COc1ccc(-c2nc3c(s2)CN(C(=O)Nc2ccc(C)cc2Cl)CC3)cc1 | 78.4% (inactive)
O=C(Nc1ccc(F)cc1)N1CC(=O)N2[C@@H](CO)[C@@H](c3ccc(C4=CCCC4)cc3)[C@@H]2C1 | 25.4% [at 10 µM] (inactive)
O=C(c1cnccn1)N1CC(=O)N2[C@H](CO)[C@H](c3ccc(-c4cccc(F)c4)cc3)[C@@H]2C1 | 25.7% (inactive)
O=C(c1cnccn1)N1CC(=O)N2[C@H](C1)[C@@H](c1ccc(-c3cccc(F)c3)cc1)[C@@H]2CO | 6.32% (inactive)
CCOc1ccccc1-c1noc(-c2nnn(Cc3nc(-c4ccc(OC)cc4)oc3C)c2C)n1 | 9.41% [at 1.35 µM] (inactive)
